In PubChem BioAssay AID2284357 (EPA ToxCast) one finds outcome data, which are given here for nine compounds.

Results filed as inconclusive are left out. Activity calls are given as the source filed them. How the source made its calls: active means hit-call score of the fitted dose curve at least 0.9, where 1 is the maximum; inconclusive means response in the unintended direction; inactive means score below 0.9.

This test relates to zebrafish Androgen Receptor (AR), gene 100005148. In words: ATG_zfAR_EcoTox2: Attagene TRANS-FACTORIAL EcoTox-2 HepG2 Assay for zebrafish Androgen Receptor (AR). The procedure: ATG_EcoTox2 is a cell-based, multiplexed assay created by modifying the existing Attagene TRANS-FACTORIAL system to include a panel of nuclear receptors from some or all the following species: human (Homo sapiens), african clawed frog (Xenopus laevis), rainbow trout (Oncorhynchus mykiss), japanese medaka (Oryzias latipes), and zebrafish (Danio rerio). The ECOTOX2-FACTORIAL format uses HepG2, a human liver cell line, with measurements taken at 24 hours after chemical dosing in a 24-well plate. ATG_zfAR_EcoTox2 is one of 29 assay components calculated in the ATG_EcoTox2 assay. It is designed to make measurements of mRNA induction, a form of inducible reporter, as detected with fluorescence intensity signals by Reverse transcription polymerase chain reaction (RT-PCR) and Capillary electrophoresis technology.The assay endpoint ATG_zfAR_EcoTox2 was analyzed in the positive analysis fitting direction relative to DMSO as the negative control and baseline of activity. Using a type of inducible reporter, measures of mRNA for gain-of-signal activity can be used to understand the reporter gene at the transcription factor-level as they relate to the gene AR. Furthermore, this assay endpoint can be referred to as a primary readout, because this assay has produced multiple assay endpoints where this one serves a reporter gene function. To generalize the intended target to other relatable targets, this assay endpoint is annotated to the nuclear receptor intended target family, where the subfamily is steroidal.
Human liver HepG2 cells are transiently transfected with multiple reporter transcription units (MRTUs) in 6-well plates using FuGene 6 reagent (Roche; 3 ml FuGene/1 mg DNA). The MRTU constructs are regulated by a cis-regulating element (promoter). Each RTU expresses a GAL4-UAS that regulates the transcription of a nearby target reporter gene sequence. A major difference between the CIS and TRANS system is that in CIS activities of endogenous TFs are measured, whereas the TRANS assay evaluates changes in activities of exogenous, chimeric NR-Gal4 proteins. […] At the end of 24 hour incubation, total RNA was isolated using TriZol reagent (Invitrogen). The isolated RNA is then reverse-transcribed using oligo(dT) primer and Mo-MLV reverse transcriptase (Invitrogen) with DNAse I (Ambion) treatment for 30 min. The one-tenth of the produced cDNA was amplified by PCR using Taq DNA polymerase (Invitrogen) and two reporter sequence-specific primers. The PCR products were fluorescently labeled by primer extension with 6-arboxyfluorescein (6-FAM) 5'-labeled reporter sequence-specific primer (2 min at 95 C, 20 s at 68 C and 10 min at 72 C) and these products were digested with 5U of HpaI (New England Biolabs) for 2h at 37 C. The fragments were purified using Qiaquick PCR columns (Qiagen), analyzed on an ABI 3130xL genetic analyzer (Applied Biosystems) with peak positions identified by using a set of X-rhodamine (ROX)-labeled MapMarker1000 molecular weight standards (BioVentures). The raw capillary electrophoresis data was processed using Attagraph software (Attagene).
Consider `C=C(c1ccc(C(=O)O)cc1)c1cc2c(cc1C)C(C)(C)CCC2(C)C`, for which the compound was called inactive.
With `CC(C)OC(=O)C(C)(C)Oc1ccc(C(=O)c2ccc(Cl)cc2)cc1`, the outcome was inactive.
Take `Cc1ccc(C)c(OCCCC(C)(C)C(=O)O)c1`: the call was inactive.
For `Cc1cccc(Nc2cc(Cl)nc(SCC(=O)O)n2)c1C`, the call was inactive.
As for `CC(C)(Oc1ccc(C2CC2(Cl)Cl)cc1)C(=O)O` (centres undefined), the compound was classed as inactive.
Consider `CC(C)(Oc1ccc(Cl)cc1)C(=O)O`, for which the compound was called inactive.
The same measure for `C[C@@H]1C[C@H]2[C@@H]3CCC4=CC(=O)C=C[C@]4(C)[C@@]3(F)[C@@H](O)C[C@]2(C)[C@@]1(O)C(=O)COP(=O)(O)O`: “inactive”; for `C[C@]12C=CC(=O)C=C1CC[C@@H]1[C@@H]2C(=O)C[C@@]2(C)[C@H]1CC[C@]2(O)C(=O)CO`: “inactive”.
Turning to `CC(c1cc2ccccc2s1)N(O)C(N)=O` (centres undefined), the compound was classed as inactive.
